According to PubChem BioAssay (EPA / NIEHS):
Inconclusive results are not listed. Calls of active or inactive are those of the source. The calls were made as follows: active = hit-call score of the fitted dose curve at least 0.9, where 1 is the maximum; inconclusive = response in the unintended direction; inactive = score below 0.9.

The compounds below were run on Sodium/Iodide Symporter (NIS), SLC5A5 (gene 6528) (assay: CPHEA_Stoker_NIS_Inhibition_RAIU: CPHEA's Radioactive Iodide Uptake (RAIU) Assay for Sodium/Iodide Symporter (NIS) Inhibition, Stoker and Laws Labs (AID 2283841)).
Procedure: CPHEA_Stoker_NIS is a cell-based, single-readout assay that uses hNIS-HEK293T-EPA, a novel human kidney cell line expressing human NIS, with measurements taken at 2 hours after chemical dosing in a 96-well plate. This radioactive iodide uptake (RAIU) assay is used to identify inhibitors of NIS-mediated iodide uptake. A parallel cytoxicity assay (Cell Titer Glo, Promega) was also run in the same cell line.CPHEA_Stoker_NIS_Inhibition_RAIU is one of 2 assay components measured from the CPHEA_Stoker_NIS assay. It is designed to make measurements of radioactive substrate uptake to understand transporter function, as detected with 125-i signals by MicroBeta radioactivity plate reader technology.Data from the assay component CPHEA_Stoker_NIS_Inhibition_RAIU was analyzed at the endpoint, CPHEA_Stoker_NIS_Inhibition_RAIU, in the positive analysis fitting direction relative to DMSO as the negative control and baseline of activity. Measures of radioactive substrate uptake for loss-of-signal activity can be used to understand the effects on transporter function at the pathway level as they relate to the sodium-iodide symporter, gene SLC5A5. To generalize the intended target to other relatable targets, this assay endpoint is annotated to the transporter intended target family, where the subfamily is sodium-iodide symporter (NIS).
hNIS-HEK293T-EPA cells were seeded with a MultiFlo FX dispenser (BioTek, Winooski, VT) into ScintiPlate-96 microplates (Perkin Elmer, Waltham, MA) at a density of 4.0x10^4 cells per well in 200uL growth media and incubated for 40 hours before experimentation. On day of the assay, carrier-free 125I (Perkin-Elmer, Waltham, MA; specific activity: 17.4Ci/mg) was diluted with Hanks' balanced salt solution (Sigma, St. Louis, MO) supplemented with 10mM HEPES (uptake buffer; pH 7.4) at 5uCi/mL (288pg 125I/mL uptake buffer; 2.30nM). The assay was initiated by washing cells twice with 200uL uptake buffer using a 96-well Tecan HydroSpeed plate washer (Tecan, Mannedorf, Switzerland). Uptake buffer (59.7uL) was then added back to each well. Chemical samples (350nL at 200X) were administered using the HDR tool as previously described to achieve a 1X chemical/0.5% final DMSO concentration with subsequent addition of 10uL of 125I dilution (final [125I]: 329pM; 2.88pg/well) for a final reaction volume of 70uL/well. Cells were incubated at room temperature for 2 hours and then washed twice with 200uL ice cold uptake buffer. All uptake buffer was aspirated from wells, plates were sealed, and read on a MicroBeta2 plate reader (Perkin Elmer, Waltham, MA) using a detection protocol to measure CPM corresponding to intracellular 125I concentration. Each chemical concentration (0.001, 0.01, 0.1, 1.0, 10, and 100uM) was assayed in triplicate with three independent biological replicate plates (3 sequential cell passages). Additionally, a concentration response of NaClO4 (0.001, 0.01, 0.1, 1.0, 10, and 100uM) served as a positive control inhibition curve on each RAIU assay plate. DMSO control wells were assayed on each plate as a measure of maximum iodide uptake for normalization and determination of intra- and inter-assay variation. (Toxicol In Vitro, 2017, 40:66-78).

SMILES | AC50 | outcome
O=C(CC(=O)C(F)(F)C(F)(F)C(F)(F)F)c1cccs1 | 13.5 µM (active) | 
Cc1[nH]nc2c1N=C(c1ccccc1Cl)c1cc([N+](=O)[O-])ccc1N2 |  | inactive
CN(CCO)S(=O)(=O)C(F)(F)C(F)(F)C(F)(F)C(F)(F)C(F)(F)C(F)(F)C(F)(F)C(F)(F)F |  | inactive
O=C(O)C(F)(F)OC(F)(F)C(F)(F)OC(F)(F)C(F)(F)OC(F)(F)C(F)(F)C(F)(F)C(F)(F)F |  | inactive
O=C(O)C(=O)O |  | inactive
O=C1OC2(c3ccccc31)c1cc(I)c(O)c(I)c1Oc1c2cc(I)c(O)c1I | 0.248 µM (active) | 
Cc1cc(C(C)(C)C)c(O)c(C(C)(C)C)c1 |  | inactive
CC(C)c1c(C(=O)Nc2ccccc2)c(-c2ccccc2)c(-c2ccc(F)cc2)n1CC[C@@H](O)C[C@@H](O)CC(=O)O |  | inactive
CCCCCCCCCCCC |  | inactive
CCCCCCc1ccc(N)cc1 |  | inactive
NC(=NCCCCCCN=C(N)/N=C(\N)Nc1ccc(Cl)cc1)/N=C(\N)Nc1ccc(Cl)cc1 |  | inactive
CCCCC(CC)C(=O)O (stereo unspecified) |  | inactive
Cc1cc(Cc2cc(C)cc(C(C)(C)C)c2O)c(O)c(C(C)(C)C)c1 |  | inactive
OCC(F)(F)C(F)(F)C(F)(F)C(F)(F)C(F)(F)C(F)(F)C(F)(F)C(F)(F)C(F)(F)C(F)(F)C(F)(F)F |  | inactive
NCCN | 4.18 µM (active) | 
O=C(O)CCC(F)(F)C(F)(F)C(F)(F)C(F)(F)C(F)(F)F |  | inactive
